Test results: PubChem BioAssay AID2783 (National Center for Advancing Translational Sciences (NCATS), 2010)
Records with an inconclusive call do not appear. Active and inactive are the calls of the source. Calls follow the shape of the dose curve; as a rule, active = well fitted inhibition curve with a large enough effect in the polarisation, with a control signal flat (not every such curve was filed as active); inconclusive = small, poorly fitted or top-dose-only effect, or effect the other way, or a change in a side signal; inactive = no such curve, though single readings can be large or run the other way; the % refers to the polarisation.

biological target: Menin (Homo sapiens) (UniProt O00255); assay: Confirmation of Inhibitors Targeting the Menin-MLL Interaction in MLL Related Leukemias: Competition With Fluorescein Labeled MLL-derived Peptide; details: Fluorescence polarization, fluorescein-MLL peptide displacement from menin; series mostly up to 100 µM
Sequence (O00255 whole entry, looked up): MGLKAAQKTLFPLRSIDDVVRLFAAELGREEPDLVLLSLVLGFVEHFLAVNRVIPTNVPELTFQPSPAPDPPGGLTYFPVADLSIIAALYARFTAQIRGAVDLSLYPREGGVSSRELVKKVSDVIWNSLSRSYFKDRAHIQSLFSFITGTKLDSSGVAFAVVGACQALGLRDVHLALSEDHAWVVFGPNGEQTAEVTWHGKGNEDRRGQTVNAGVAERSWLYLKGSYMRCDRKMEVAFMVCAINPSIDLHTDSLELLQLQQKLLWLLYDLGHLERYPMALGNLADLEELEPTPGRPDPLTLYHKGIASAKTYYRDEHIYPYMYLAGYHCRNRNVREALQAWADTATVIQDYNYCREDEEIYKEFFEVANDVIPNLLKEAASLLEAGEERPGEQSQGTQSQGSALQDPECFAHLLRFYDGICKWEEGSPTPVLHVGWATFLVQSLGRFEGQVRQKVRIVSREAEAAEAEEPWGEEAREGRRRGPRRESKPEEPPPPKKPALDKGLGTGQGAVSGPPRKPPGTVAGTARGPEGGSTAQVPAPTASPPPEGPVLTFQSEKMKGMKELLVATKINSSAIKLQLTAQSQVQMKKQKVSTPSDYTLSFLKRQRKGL

outcome, inactive:
O=c1oc2c(O)c(O)cc3c(=O)oc4c(O)c(O)cc1c4c23, Cc1[nH]nc(-c2ccc(OCc3cnn(-c4ccccc4)c3)c(C)c2O)c1Oc1ccccc1, O=C(Nc1nccs1)C(Br)C(Br)c1ccccc1 (centres undefined), O=C(CSc1ccc(Cl)cc1)Nc1ccc(NC(=O)c2ccco2)cc1, Cc1cccc(NC(=O)CSc2nc3ccc(NC(=O)CSc4nnnn4-c4ccccc4)cc3s2)c1C, O=C(C1CCCN(Cc2cccc(Cl)c2)C1)N1CCCCC1 (centres undefined), C=C1CCC[C@]2(C)C[C@H]3OC(=O)C(CNCCN(CC)CC)[C@H]3CC12 (some centres undefined), O=C(NCC1CCCO1)c1ccc(OC2CCN(C(=O)C3CC3)CC2)cc1 (centres undefined), Cc1ccccc1-c1n[nH]c(=S)n1C, CCOc1ccc(NC(=O)c2cccc(OC(=S)N3CCC(C)CC3)c2)cc1, CN(C)CCCNCC(=O)c1c(-c2ccccc2)n(C)c2ccccc12, CC(C)Cc1cc(C(=O)NCCCN2CCOCC2)no1, O=C(CS)Nc1ccc2ccccc2c1, NC(=O)c1cc2ccccc2o/c1=N/NC(=O)c1cccc(F)c1, CC(c1cc2ccccc2s1)N(O)C(N)=O (centres undefined), O=C(O)CCC(=O)Nc1ccc(SSc2ccc(NC(=O)CCC(=O)O)cc2)cc1, Cc1nn(-c2ccccc2)c2nc(N)c(C(N)=O)cc12, C=C(C)[C@@H]1CC=C(CN2CCN(Cc3ccccc3)CC2)CC1, Cc1cc2ccccc2nc1SCC(=O)Nc1nc(-c2ccccc2)cs1, COc1ccc2nc(NC(=O)CSc3nnc(N)s3)sc2c1, COC(=O)COc1ccc(C(C2C(=O)CC(C)(C)CC2=O)C2C(=O)CC(C)(C)CC2=O)cc1, CC(=O)c1ccc2c(c1)N(CCCN1CCC(CCO)CC1)c1ccccc1S2, Cc1ccc(NC(=O)C(C)N2C(=O)c3ccccc3C2=O)c(C)c1 (centres undefined), CCCn1c(=O)c(C(=O)Nc2ccccc2C(=O)OCC)c(O)c2ccccc21, Cc1ccc(NC(=O)C(OC(=O)c2ccc(C=O)cc2)c2ccccc2)cc1Cl (centres undefined), COc1ccc(-c2csc(NC(=O)c3cc(-c4cccs4)nc4ccccc34)n2)c(OC)c1, CCc1ccc(CNC(=O)CCS(=O)(=O)Cc2ccccc2F)cc1, O=C(c1cc(F)c(F)cc1Cl)N1CCN(c2ncccn2)CC1, CSC[C@@H]1NC(=S)N(c2ccc(C)cc2)C1=O, CN(C)C(CNc1ncnc2sc3c(c12)CCCCC3)c1ccco1 (centres undefined), Cc1ccc(NC(=O)CN(C)C(=O)COc2cccc3cccnc23)cc1, COC(CSc1nc(N)c2c3c(sc2n1)CN(C)CC3)OC, O=c1c2ccccc2nc(N/N=C/c2c(O)ccc3ccccc23)n1O, CCOc1ccc(CCNC(=O)C(C)N2C(=O)CC(C)(C)Sc3ccccc32)cc1 (centres undefined)
